Structures are written as SMILES. Screen size: about 2,100 compounds; about 1,100 (52%) were called active. Inconclusive results (about 27%) are left out. Calls follow the shape of the dose curve; as a rule, active = well fitted inhibition curve with a large enough effect; inconclusive = small, poorly fitted or top-dose-only effect; inactive = no such curve, though single readings can be large or run the other way. The set was probably picked from earlier hits. The list shows a part of the results.
Potency is read from the fitted curve at half-maximal effect.

Chain of DNA dC->dU-editing enzyme APOBEC-3G (Homo sapiens) (Q9HC16 whole entry, looked up): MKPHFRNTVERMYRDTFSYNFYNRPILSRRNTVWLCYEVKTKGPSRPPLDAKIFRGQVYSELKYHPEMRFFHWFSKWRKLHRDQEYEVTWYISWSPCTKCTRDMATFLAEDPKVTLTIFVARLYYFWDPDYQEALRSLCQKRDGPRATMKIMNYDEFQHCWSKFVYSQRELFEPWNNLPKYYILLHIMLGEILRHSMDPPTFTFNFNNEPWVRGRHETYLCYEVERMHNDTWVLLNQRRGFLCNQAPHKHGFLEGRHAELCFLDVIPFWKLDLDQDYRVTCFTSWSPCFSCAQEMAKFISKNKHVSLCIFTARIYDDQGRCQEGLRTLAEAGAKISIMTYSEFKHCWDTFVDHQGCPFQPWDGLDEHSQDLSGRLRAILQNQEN

This assay concerns the target DNA dC->dU-editing enzyme APOBEC-3G (Homo sapiens) (UniProt Q9HC16). As to the kind of experiment: qHTS for inhibitors of Vif-A3G interactions: Cherry picks counterscreen.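 Also: hits raise yellow fluorescence by blocking Vif-driven A3G-eYFP degradation; nearly all actives have a fitted effect of over 70% in size.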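 As to max response: max response given as percent of control signal.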 The following applies: HeLa A3G-eYFP + Vif (tagged APOBEC3G with the HIV-1 protein that degrades it), eYFP fluorescence, 24 h. The essentials: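 Readout is eYFP fluorescence (488 nm excitation, 500-530 nm emission) measured on Acumen Explorer after 24 h compound exposure, several concentrations, at 37 deg C. Cells: HeLa stably co-expressing Vif and C-terminally eYFP-tagged A3G; MG132 positive control.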
(In general: Quantitative high-throughput screening tests each substance at several concentrations.)
Regarding `CCOC(=O)c1c(C)nc2sc(C(=O)Nc3ccc(OC)cc3)c(N)c2c1-c1ccc(OC)cc1`, the Potency was 1.98 µM (active).
On the same count and under the same terms, to `Cc1ccc(S(=O)(=O)C(C#N)c2nc3ccccc3nc2N2CCCC2)cc1` (stereo not drawn) belongs 16.4 µM (active); to `O=C1c2cccc3c(N4CCCCC4)ccc(c23)C(=O)N1c1cccc(O)c1`, 2.59 µM (active).
Consider `CCOc1cc(S(=O)(=O)NCc2ccc(OC)cc2)c(OCC)cc1-n1cnnn1`, for which the Potency was 8.86 µM (active).
Still for that read-out and setting: next, `Cc1cccc2cc3c(N)c(C(=O)N4CCc5ccccc54)sc3nc12`: 7.31 µM (active).
Consider `COc1cc(/C=C2\C(=N)N3N=C(S(C)(=O)=O)SC3=NC2=O)ccc1OC(=O)c1ccco1`, for which the max response was 53.1% (inactive).
For `O=C(N/N=C/c1cccc2ccccc12)c1n[nH]c2c1CCCC2`, the Potency is 3.53 µM (active).
The same measure, in the same setting: next, `COc1cccc(-c2ccc3c(N)c(C(=O)c4ccc(Cl)cc4)sc3n2)c1`: 20.6 µM (active); `COc1ccc(NC(=O)c2sc3nc4c(cc3c2N)CN(Cc2ccccc2)CC4)c(OC)c1`: 18.4 µM (active).
The same measure, in the same setting: next, `Cc1ccc(C=NNC(=O)c2cc(-c3cccnc3)nc3ccccc23)o1`: 15.8 µM (active); `COc1cc(/C=C2\SC(N)=NC2=O)cc(Br)c1O`: 17.7 µM (active).
On the same count and under the same terms, to `COC(=O)c1cccc(NS(=O)(=O)c2ccc(OC)cc2)c1C` belongs 7.04 µM (active).
Regarding `CC(NC(=O)c1ccc(Nc2nc3ccccc3n3nnnc23)cc1)c1ccccc1` (stereo not drawn), the Potency is 20.6 µM (active).
On to `CCCCCCc1cc2cc(-c3nnc(-c4ccccc4OC)o3)c(=O)oc2cc1O`, for which the Potency is 7.04 µM (active).
For `CC(=O)c1cc(NC(=O)c2ccc(C)cc2)c(=O)oc1/C=C/N(C)C`, the Potency is 14.6 µM (active).
For the compound `S=C(NCc1ccco1)Nc1ccc(Cl)cn1`, the max response was -10.1% (inactive).
On to `Cc1cc(C)cc(NC(=S)NC(=O)C2CC2)c1`, for which the max response is -14.6% (inactive).
Turning to `Nc1ncnc2c1ncn2[C@@H]1O[C@H](CNCc2ccc(OCc3ccccc3)cc2)[C@@H](O)[C@H]1O`, the Potency is 12.5 µM (active).
Still for that read-out and setting: next, `O=c1c(Cl)c2oc3ccccc3nc-2c2ccccc12`: 10.3 µM (active).
In the case of `N#Cc1cc2ccccc2nc1SCC(=O)Nc1ccccc1N1CCOCC1`, the max response was -5.1% (inactive).
As for `CCOC(=O)C1C(=O)C=C(/C=C/c2ccc(N(C)C)cc2)CC1c1ccccc1` (stereo not drawn), the Potency was 4.61 µM (active).
On the same count and under the same terms, to `C=CCN1C(=O)/C(=C/c2ccc(O)c(OC)c2)S/C1=N/c1nccs1` belongs 4.61 µM (active).
Take `CC(=O)Oc1c(-c2ccc(Br)o2)oc2ccccc2c1=O`: the max response was -10.4% (inactive).
Consider `CCC(C)Sc1cccc(-c2nc3cc(C)ccn3c2NC2CCCCC2)c1` (stereo not drawn), for which the max response was 18.8% (inactive).
Consider `Cc1ccc(/C=C2/NC(=O)N(Cc3ccccc3F)C2=O)s1`, for which the Potency is 8.2 µM (active).
With `Cc1cc(C)c(N2C(=O)CC(Sc3ccccc3N)C2=O)c(C)c1` (stereo not drawn), the Potency was 17.7 µM (active).
Regarding `N#C/C(=C\c1ccc(C(=O)O)cc1)c1nc2sc3c(c2c(=O)[nH]1)CCCC3`, the max response was -29.5% (inactive).
In the case of `Cc1nc(NC(=O)/C=C/c2ccco2)sc1C`, the Potency was 6.27 µM (active).
The same measure, in the same setting: next, `COc1ccc(-n2c(O)c(/C=N/NS(=O)(=O)c3cccc([N+](=O)[O-])c3)c3ccccc3c2=O)cc1OC`: 12.5 µM (active).
For the compound `COc1cc(C2Nc3ccc4ncccc4c3C3=C2C(=O)CCC3)ccc1O` (stereo not drawn), the Potency is 14 µM (active).
Same read-out and setting: next, `CC1(C(=O)NCc2cccs2)Cc2c(-c3ccc(C(N)=O)cc3)ccnc2O1` (stereo not drawn): 9.94 µM (active).
Same read-out and setting: to `COc1ccccc1C(=O)N1CCN(c2cccc(Cl)c2)CC1` belongs 1.4 µM (active).
Regarding `O=C1NC(=Nc2ccccc2Cl)S/C1=C\c1cc([N+](=O)[O-])ccc1O`, the max response is -33% (inactive).
Regarding `N#C/C(=C/c1ccc(N2CCCCCC2)o1)c1ccc(Cl)cc1`, the Potency is 2.91 µM (active).
The same measure, in the same setting: to `CCN(CC)c1nc2ccccc2nc1C(C#N)C(=O)NCCc1ccccc1` (stereo not drawn) belongs 13 µM (active).
`N#Cc1c(C(F)(F)F)cc(-c2cccs2)nc1SCC(=O)Nc1cccc(Cl)c1`: the max response is -23.7% (inactive).
On to `CCOC(=O)c1ccc(NC(=S)NC(=O)C2CCCC2)cc1`, for which the max response is -2.63% (inactive).
Regarding `CCOc1ccc(-c2cc(C(=O)NCCc3ccc(OC)c(OC)c3)c3c(-c4ccc(F)cc4)[nH]nc3n2)cc1`, the max response is -21% (inactive).
As for `O=C(NC(=S)N1CCc2ccccc21)c1ccco1`, the max response is 4.59% (inactive).
Take `Cc1cc(C(=O)N/N=C/c2ccc3c(c2)OCO3)c2ccccc2n1`: the Potency is 7.9 µM (active).
Same read-out and setting: to `Cc1ccc(C(=O)NN(C)c2nc3ccccc3nc2C(F)(F)F)cc1` belongs 6.27 µM (active).
Still for that read-out and setting: to `CN(C)C=Nc1c(Br)cc(Br)c2nonc12` belongs 4.61 µM (active).
Take `COc1cc(C(=O)Nc2ccc3ccccc3c2)cc(OC)c1OC`: the Potency was 1.58 µM (active).
`C=CCNC(=S)N/N=C(\C)c1ccc(OC)cc1`: the max response was -1.31% (inactive).
As for `CC(C)(C)NC(=S)N/N=C\c1ccc(-c2ccc([N+](=O)[O-])cc2)o1`, the Potency was 10.3 µM (active).
Same read-out and setting: next, `O=C1NC(=Nc2ccc(O)cc2)S/C1=C/c1ccco1`: 8.86 µM (active); `CN(C)c1ccc(/C=C/c2ccncc2)cc1`: 2.59 µM (active).
For `CN(C)c1ccc(/C=C(/C#N)C(=O)NCc2ccccc2)o1`, the Potency was 1.84 µM (active).
Still for that read-out and setting: next, `COc1ccc(NC(=S)NN(C)C(=S)Nc2ccc(OC)cc2)cc1`: 6.27 µM (active).
Still for that read-out and setting: next, `Cc1cccc(N2CCN(Cc3cn(C)nc3-c3ccccc3F)CC2)n1`: 5.59 µM (active); `Cc1ccc(S(=O)(=O)CCSc2nc(C)cc(C(F)(F)F)c2C#N)cc1`: 17.7 µM (active).
On the same count and under the same terms, next, `C=CCN1C(=O)/C(=C2/Sc3ccc(OC)cc3N2C)SC1=Nc1cccc(O)c1`: 18.4 µM (active).
`CN1CCN(c2nc3ccccc3nc2NS(=O)(=O)c2ccc(Br)cc2)CC1`: the max response is -6.45% (inactive).
Take `COc1cc(OC)c(C2Nc3cccc4cccc(c34)N2)c(OC)c1`: the max response is 3.06% (inactive).
As to `Cc1c(Cl)cccc1-c1ccc(/C=C(\C#N)c2nc3ccccc3[nH]2)o1`, the Potency is 10.3 µM (active).
Regarding `COC(=O)c1sccc1NC(=S)Nc1cc(C)cc(C)c1`, the max response is 5.75% (inactive).
For `CCn1c(CNC(=O)c2cc(OC)c(OC)c(OC)c2)cc2cc(C)ccc21`, the max response was -10.2% (inactive).
On the same count and under the same terms, next, `ClCC1NCC(c2ccccc2Cl)c2c1[nH]c1ccccc21` (stereo not drawn): -28% (inactive); `CCCc1nc2c(C)cc(Br)cn2c1Cc1ccccc1`: -5.65% (inactive).
On to `CSc1cccc(NC(=O)c2cc3c(COC(C)=O)cnc(C)c3oc2=O)c1`, for which the max response is 2.84% (inactive).
With `Cc1noc(C)c1COc1ccc(C(=O)NNC(=O)c2ccccc2)cc1`, the Potency was 5.59 µM (active).
For the compound `CCC(=O)OCc1cnc(C)c2oc(=O)c(C(=O)Nc3ccccc3C(F)(F)F)cc12`, the max response was -2.09% (inactive).
Turning to `Cc1ccccc1NC(=O)c1ccc2c(c1)c(C)c(C)n2Cc1ccccc1`, the Potency was 2.91 µM (active).
In the case of `CCSc1nnc(-c2sc3nnc(-c4ccccc4)c(-c4ccccc4)c3c2N)o1`, the Potency is 4.61 µM (active).
As for `Cn1c(=O)c2c(nc(NC3CCCC3)n2C)n(C)c1=O`, the max response was -1.35% (inactive).
`Cn1c(=O)c(N)c2c3c(c(Br)ccc31)C(=O)c1ccccc1-2`: the max response is 44.6% (inactive).
`C=CCN1C(=O)/C(=C\C=C2\N(C)c3ccccc3C2(C)C)SC1=S`: the Potency is 0.291 µM (active).
Take `CCN1/C(=C/c2cccc[n+]2C)Sc2ccc(OC)cc21`: the Potency is 20.6 µM (active).
On the same count and under the same terms, to `COc1cc(C(=O)N2CC(=O)Nc3ccccc32)cc(OC)c1OC` belongs 17.7 µM (active); to `Brc1ccc2c(c1)C(c1cccnc1)=NNC(c1cccs1)=N2`, 8.86 µM (active).
Take `COCCCN(C(C)=O)c1nc(-c2ccc(OC)cc2)cs1`: the Potency is 14 µM (active).
Turning to `COc1ccc(C2CC(c3ccncc3)=NN2c2ccc(S(N)(=O)=O)cc2)cc1` (stereo not drawn), the Potency is 5.17 µM (active).
The same measure, in the same setting: next, `Nc1nc(-c2cc(O)ccc2[N+](=O)[O-])cc(-c2ccccc2)c1[N+](=O)[O-]`: 14 µM (active).
As for `CCCn1c(SCC(=O)Nc2ccccc2OC)nnc1-c1ccco1`, the Potency is 17.7 µM (active).
As to `CC(C)OC(=O)c1cc(C(=O)c2cc(F)ccc2O)coc1=N`, the Potency is 20.6 µM (active).
Still for that read-out and setting: next, `COc1ccc(S(=O)(=O)Nc2cccc(-c3ccc4nncn4n3)c2)cc1`: 4.98 µM (active).
As for `COCCNC(=O)C(=O)Nc1ccc2c(c1)N(S(=O)(=O)c1cccs1)CCC2`, the Potency is 6.27 µM (active).
Same read-out and setting: to `C=CCn1cc(/C=C/c2cc[n+](C)cc2)c2ccccc21` belongs 0.886 µM (active); to `CCS(=O)(=O)N1N=C(c2cccc(NS(C)(=O)=O)c2)CC1c1ccc(C)cc1` (stereo not drawn), 23.1 µM (active).
Take `O=C1c2cccc3c([N+](=O)[O-])ccc(c23)C(=O)N1c1ccccn1`: the max response is 54.4% (inactive).
With `COc1ccc(NC(=O)c2cc(-c3ccccc3OC)on2)cc1`, the Potency is 3.14 µM (active).
Same read-out and setting: to `Oc1ccc(C2=NNC(=NCc3ccc4c(c3)OCO4)SC2)c(O)c1` belongs 7.9 µM (active).
For the compound `COc1ccc(/C=C2\Oc3cc(OC(=O)N4CCOCC4)ccc3C2=O)c(OC)c1`, the max response was -18.4% (inactive).
Still for that read-out and setting: to `COc1ccccc1/C=N/NC(=S)Nc1cccnc1` belongs -12.2% (inactive); to `Cn1c2ccccc2c2ccc3c(c21)C(=O)C=CC3=O`, 10.2% (inactive).
For `CNC(=S)N/N=C(\C)c1ccc(Cl)s1`, the max response was 0.869% (inactive).
With `CN(C)c1ccc(/C=C/c2ccnc3ccccc23)cc1`, the Potency was 20.6 µM (active).
As for `OCCCn1c(C2CCCN2c2nc(-c3ccc(F)cc3)cs2)nc2cc(Cl)c(N3CCCCC3)cc21` (stereo not drawn), the Potency is 16.4 µM (active).
Take `COc1cc(C(=O)Nc2ccc3c(c2)ncn3C)cc(OC)c1OC`: the Potency was 7.04 µM (active).
As for `Cc1ccc(/C=C2/CNC/C(=C/c3ccc(C)cc3)C2=O)cc1`, the Potency is 5.59 µM (active).
The same measure, in the same setting: next, `O=C(/C=C/c1ccc(Cl)cc1)c1ccc([N+](=O)[O-])o1`: 12.5 µM (active); `Cc1cc(C)c2nccc(/C=C/c3ccc(N(C)C)cc3)c2c1`: 11.6 µM (active); `COc1ccc(C2=NOC(C(=O)NCc3ccc(F)cc3)C2)cc1OC` (stereo not drawn): 1.12 µM (active).

These data come from PubChem BioAssay AID651813 (National Center for Advancing Translational Sciences (NCATS), 2012).
